Data as given in the supplement of paper PMC10127200.
Counter-ions that a name gives are not always drawn.

Assays:
Test in all cases: Euclidean distance of Cell Painting phenotypic profile (signed KS, 77 features) to DMSO centroid (dimensionless distance); 5 or 10 uM (library dependent); higher = stronger phenotypic change vs DMSO (phenoactivity)
Conditions in all cases: 48 h
786-O = test system: 786-O
Summary of the method: (§1)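 Harmony extracted 77 features from 20X confocal images (9 fields/well) of stained cells, scoring each as a signed Kolmogorov-Smirnov statistic against same-plate vehicle wells. The cells, five cancer lines and a healthy fibroblast line, had received library compounds for 48 h at 10 or 5 uM depending on library, with 0.1% DMSO final. Phenoactivity is the Euclidean distance from each plate-position-corrected, correlation-weighted, top-dose replicate-averaged profile to the median vehicle profile.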

A549 = test system: A549
Summary of the method: as §1

DU145 = test system: DU145
Summary of the method: as §1

FB = test system: FB
Summary of the method: as §1

HEPG2 = test system: HEPG2
Summary of the method: as §1

OVCAR4 = test system: OVCAR4
Summary of the method: as §1

| Structure (SMILES) | Euclidean distance (786-O) | Euclidean distance (A549) | Euclidean distance (DU145) | Euclidean distance (FB) | Euclidean distance (HEPG2) | Euclidean distance (OVCAR4) |
| --- | --- | --- | --- | --- | --- | --- |
| Oc1ccc(O)cc1 [Hydroquinone] | 1.49 | 1.06 | 1.21 | 1.36 | 1.04 | 1.09 |
| OCCOc1ccc(/C(=C(/CCCl)c2ccccc2)c2ccccc2)cc1 [Ospemifene] | 0.936 | 1.29 | 0.819 | 0.945 | 1.26 | 1.06 |
| Cn1cnc2c(F)c(Nc3ccc(Br)cc3Cl)c(C(=O)NOCCO)cc21 [Selumetinib (AZD6244)] | 2.23 | 2.67 | 2.91 | 2.95 | 1.72 | 2.19 |
| O=c1oc2cc(O)ccc2s1 [Tioxolone] | 1.49 | 0.671 | 0.857 | 0.922 | 2.64 | 1.29 |
| C[N+](C)(C)CCOC(=O)CCC(=O)OCC[N+](C)(C)C [Succinylcholine Chloride Dihydrate] | 1.36 | 2.04 | 1.93 | 1.82 | 1.34 | 1.91 |
| COc1cc(CCc2cc(NC(=O)c3ccc(N4CC(C)NC(C)C4)cc3)n[nH]2)cc(OC)c1 (stereo not given) | 1.7 | 1.94 | 1.5 | 3.59 | 2.79 | 1.46 |
| Cc1nc2n(c(=O)c1CCN1CCC(c3noc4cc(F)ccc34)CC1)CCCC2 [Risperidone] | 1.21 | 0.71 | 0.723 | 1.08 | 0.51 | 0.674 |
| Cc1ncc(C[n+]2csc(CCO)c2C)c(N)n1 [Thiamine HCl (Vitamin B1)] | 1.43 | 0.642 | 0.753 | 0.562 | 1.12 | 1.21 |
| Cn1c(N2CCCCS2(=O)=O)nc(C(=O)NCc2ccc(F)cc2)c(O)c1=O | 3.24 | 2.86 | 4.79 | 2.83 | 3.37 | 3.36 |
| CO[C@H]1C[C@@H]2CC[C@@H](C)[C@@](O)(O2)C(=O)C(=O)N2CCCC[C@H]2C(=O)O[C@H]([C@H](C)C[C@@H]2CC[C@@H](OC(=O)C(C)(CO)CO)[C@H](OC)C2)CC(=O)[C@H](C)/C=C(\C)[C@@H](O)[C@@H](OC)C(=O)[C@H](C)C[C@H](C)/C=C/C=C/C=C/1C | 3.03 | 1.74 | 1.55 | 2.95 | 1.69 | 2.08 |
| COC(=O)C1=CO[C@@H](O[C@@H]2O[C@H](CO)[C@@H](O)[C@H](O)[C@H]2O)[C@@H]2C(CO)=CC[C@H]12 [Geniposide] | 0.724 | 0.87 | 1.03 | 0.949 | 0.616 | 1.23 |
| C[C@H](CCC(=O)O)[C@H]1CC[C@H]2[C@@H]3C[C@H](O)[C@@H]4C[C@H](O)CC[C@]4(C)[C@H]3CC[C@]12C [Hyodeoxycholic acid (HDCA)] | 1.08 | 0.973 | 0.585 | 0.898 | 0.401 | 1.37 |
| N#C/C(=C(/N)Sc1ccc(N)cc1)c1ccccc1C(F)(F)F | 0.949 | 1.46 | 0.889 | 1.1 | 1.41 | 0.988 |
| O=C(Nc1c(Cl)cncc1Cl)c1ccc(OC(F)F)c(OCC2CC2)c1 [Roflumilast] | 1.07 | 1.27 | 0.92 | 0.952 | 0.815 | 1.12 |
| O=C(O)c1cccnc1Nc1cccc(C(F)(F)F)c1 [Niflumic acid] | 0.923 | 1.01 | 1.02 | 1.24 | 1.19 | 1.26 |
| Cc1ccc(C(=O)Nc2ccc(CN3CCN(C)CC3)c(C(F)(F)F)c2)cc1C#Cc1cnc2cccnn12 | 4.62 | 4.2 | 6.75 | 1.08 | 4.93 | 4.29 |
| O=C(OC[C@H]1O[C@@H](OC(=O)c2cc(O)c(O)c(OC(=O)c3cc(O)c(O)c(O)c3)c2)[C@H](OC(=O)c2cc(O)c(O)c(OC(=O)c3cc(O)c(O)c(O)c3)c2)[C@@H](OC(=O)c2cc(O)c(O)c(OC(=O)c3cc(O)c(O)c(O)c3)c2)[C@@H]1OC(=O)c1cc(O)c(O)c(OC(=O)c2cc(O)c(O)c(O)c2)c1)c1cc(O)c(O)c(OC(=O)c2cc(O)c(O)c(O)c2)c1 [Tannic acid] | 0.956 | 1.44 | 1.47 | 1.45 | 1.43 | 1.05 |
| COc1ccccc1[C@H](Cn1c(=O)n(C(C)(C)C(=O)O)c(=O)c2c(C)c(-c3ncco3)sc21)OC1CCOCC1 [Firsocostat (GS-0976)] | 0.952 | 0.95 | 1.31 | 1.74 | 1.31 | 1.15 |
| O=c1sn(-c2cccc3ccccc23)c(=O)n1Cc1ccccc1 [Tideglusib] | 0.967 | 0.321 | 0.768 | 0.656 | 0.456 | 1.14 |
| CCCc1nc(C(C)(C)O)c(C(=O)O)n1Cc1ccc(-c2ccccc2-c2nnn[nH]2)cc1 [Olmesartan] | 1.21 | 0.9 | 1.57 | 0.802 | 0.353 | 1.32 |
